The values that follow come from PubChem BioAssay (NCI).

Among the test systems are SR leukemia; RPMI-8226 leukemia; OVCAR-8 ovarian; OVCAR-5 ovarian; OVCAR-4 ovarian; SK-OV-3 ovarian; IGROV1 ovarian; OVCAR-3 ovarian; NCI/ADR-RES ovarian; T-47D breast; BT-549 breast; MDA-MB-435 melanoma; SW-620 colon; MCF7 breast; HCT-116 colon; HCC-2998 colon; KM12 colon; HS 578T breast.
What all share (assay): NCI-60 one-dose screen, 48 h (100 = growth as untreated, 0 = no growth, -100 = all killed)
Holding throughout (details): 10 µM unless noted

The panel holds about 83,000 compounds, 20% with a hit somewhere; the sample as a whole holds those more often.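 Step 1: grow cells in 96-well plates. Step 2: add test compound at a single concentration. Step 3: incubate 48 h. Step 4: record percent growth.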 Unmarked numbers belong to inactive results. The source made the active and inactive calls. How the source made its calls: active means growth percent below 10; inactive means the rest.

On to `O=CN/N=C/c1ccc(Cl)c([N+](=O)[O-])c1`, for which the growth was 39.9% with SR leukemia; 15.6% in the test with RPMI-8226 leukemia; 18.1% in the test on OVCAR-8 ovarian; 31% in the test with OVCAR-5 ovarian; 49.6% in the test with OVCAR-4 ovarian; 46.9% in the test on SK-OV-3 ovarian. Besides, the growth in the test on IGROV1 ovarian is 16.9%; with OVCAR-3 ovarian, 18.1%; in the test with NCI/ADR-RES ovarian, 107%; in the test with T-47D breast, 25.3%; in the test on BT-549 breast, 42.6%; with MDA-MB-435 melanoma it was 18.9%. The growth is 17.6% with SW-620 colon; 6.05% (active) with MCF7 breast; 16.2% with HCT-116 colon; 27.2% with HCC-2998 colon; 7.24% (active) with KM12 colon.
In the case of `CC1(C)NC(=S)NC1=O`, the growth in the test on SR leukemia was 93.1%; in the test on RPMI-8226 leukemia it was 101%; in the test with OVCAR-8 ovarian, 106%; in the test on OVCAR-5 ovarian, 108%; in the test on OVCAR-4 ovarian, 103%; with SK-OV-3 ovarian it was 98.6%. Further, the growth is 116% with IGROV1 ovarian; 112% in the test with OVCAR-3 ovarian; 104% in the test on NCI/ADR-RES ovarian; 91.6% with T-47D breast; 103% in the test with BT-549 breast; 110% in the test on MDA-MB-435 melanoma. The growth in the test on SW-620 colon is 96.9%; with MCF7 breast, 99.2%; in the test on HCT-116 colon, 102%; in the test on HCC-2998 colon it was 112%; in the test with KM12 colon it was 108%.
Take `CCCCCCCCCCCCCCCCCC1=NCCN1CS(=O)(=O)O`: the growth is -3.33% (active) in the test on SR leukemia; 65% in the test on RPMI-8226 leukemia; 36.1% in the test with OVCAR-8 ovarian; 76.9% in the test on OVCAR-5 ovarian; 82.4% in the test on OVCAR-4 ovarian; 70.4% in the test with SK-OV-3 ovarian. In addition, the growth in the test with IGROV1 ovarian is -23.8% (active); in the test with OVCAR-3 ovarian it was 50.9%; with NCI/ADR-RES ovarian it was 59.2%; in the test with T-47D breast it was 57.4%; in the test with BT-549 breast, 93.5%; with MDA-MB-435 melanoma it was -19.9% (active). The growth was 4.2% (active) with SW-620 colon; 30.3% in the test on MCF7 breast; 44.2% in the test with HCT-116 colon; 101% in the test on HCC-2998 colon; 16.4% in the test on KM12 colon.
With `CCC(C)C1NC(=O)C(CCCCN)NC(=O)C(CCCCN)NC(=O)C(CC(C)C)NC(=O)C(CCCCN)NC(=O)C(C(C)CC)NC(=O)C(C(C)C)NC(=O)C(C(C)CC)NC(=O)C(CCCCN)NC(=O)C(CCCCN)NC(=O)C(C)NC(=O)C(CCCCN)NC(=O)C(CC(C)C)NC1=O` (configuration not stated), the growth was 2.93% (active) with SR leukemia; -17.4% (active) in the test with RPMI-8226 leukemia; 12.4% in the test on OVCAR-8 ovarian; 67.3% in the test with OVCAR-5 ovarian; 23.2% with OVCAR-4 ovarian; 26.1% in the test with SK-OV-3 ovarian. Further, the growth in the test on IGROV1 ovarian was 24.4%; in the test on OVCAR-3 ovarian it was 10.6%; with HS 578T breast, 53%; with NCI/ADR-RES ovarian it was 58.7%; in the test with BT-549 breast it was 35.5%; in the test on MDA-MB-435 melanoma it was 26.5%. In addition, the growth is 39.1% in the test on SW-620 colon; 22.5% in the test with MCF7 breast; 10.7% in the test on HCT-116 colon; 23.2% in the test on HCC-2998 colon; 6.18% (active) with KM12 colon.
In the case of `O=C1/C(=N\c2cc(=O)[nH]n2S(=O)(=O)c2ccccc2)Nc2ccccc21`, the growth with SR leukemia was 89.7%; in the test with RPMI-8226 leukemia, 95.2%; in the test on OVCAR-8 ovarian it was 102%; in the test on OVCAR-5 ovarian, 105%; with OVCAR-4 ovarian, 98.4%; in the test on SK-OV-3 ovarian, 105%. The growth is 100% in the test on IGROV1 ovarian; 104% in the test on OVCAR-3 ovarian; 91% in the test on HS 578T breast; 101% in the test on NCI/ADR-RES ovarian; 106% with BT-549 breast; 108% in the test with MDA-MB-435 melanoma. Also, the growth in the test with SW-620 colon is 99.3%; with MCF7 breast, 96.5%; in the test on HCT-116 colon, 99.3%; in the test with HCC-2998 colon, 104%; with KM12 colon it was 99.4%.
Turning to `Clc1ccc(N/N=C/c2ccccn2)nc1`, the growth in the test with SR leukemia is 6.32% (active); in the test with RPMI-8226 leukemia, 26.3%; with OVCAR-8 ovarian, 18.1%; in the test with OVCAR-5 ovarian it was 30.3%; in the test with OVCAR-4 ovarian, 6.01% (active); in the test with SK-OV-3 ovarian, 27.2%. Also, the growth in the test with IGROV1 ovarian is 11.2%; in the test with OVCAR-3 ovarian, 22.3%; in the test with HS 578T breast, 60.1%; with NCI/ADR-RES ovarian, -1.35% (active); with MDA-MB-435 melanoma, 24.4%; in the test with SW-620 colon, 36.7%. Moreover, the growth was 0.994% (active) in the test on MCF7 breast, 11.1% with HCT-116 colon, 24.5% in the test with HCC-2998 colon and 24.9% with KM12 colon.
`Brc1ccc(-c2nc3ccccc3s2)cc1`: the growth in the test with SR leukemia is 86.9%; in the test on RPMI-8226 leukemia, 94.4%; in the test on OVCAR-8 ovarian, 106%; with OVCAR-5 ovarian, 90.9%; in the test on OVCAR-4 ovarian it was 93.5%; in the test on SK-OV-3 ovarian, 91.8%. The growth was 73.9% with IGROV1 ovarian; 99% with OVCAR-3 ovarian; 89.6% in the test with HS 578T breast; 99.3% with NCI/ADR-RES ovarian; 101% with BT-549 breast; 105% in the test on MDA-MB-435 melanoma. Moreover, the growth in the test with SW-620 colon was 94.5%; with MCF7 breast it was 58.7%; in the test on HCT-116 colon it was 89.4%; with HCC-2998 colon, 110%; in the test on KM12 colon, 97.3%.
For the molecule `C/C(=N\Nc1ccc(Cl)cn1)c1ccccn1`, the growth is 4.86% (active) with SR leukemia; 8.56% (active) in the test with RPMI-8226 leukemia; 16.6% with OVCAR-8 ovarian; 23.1% in the test with OVCAR-5 ovarian; 28.7% in the test with OVCAR-4 ovarian; 3.63% (active) in the test with SK-OV-3 ovarian. Also, the growth in the test on IGROV1 ovarian was 10.2%; in the test on OVCAR-3 ovarian, 20.5%; with HS 578T breast, 34.6%; in the test on NCI/ADR-RES ovarian, -10.2% (active); with BT-549 breast, 9.46% (active); in the test with MDA-MB-435 melanoma, 26.4%. Moreover, the growth with SW-620 colon was 27%; with MCF7 breast, 3.89% (active); in the test with HCT-116 colon it was 1.21% (active); in the test on HCC-2998 colon it was 27%; in the test with KM12 colon, 20%.
Consider `CSCc1ncc(-c2ccc(C(F)(F)F)cc2)c(NC2CCCCCC2)n1`, for which the growth in the test on SR leukemia is 13.4% [25 µM]; in the test on RPMI-8226 leukemia it was 3.14% [25 µM] (active); in the test with OVCAR-8 ovarian, 75.1% [25 µM]; in the test on OVCAR-5 ovarian, 97% [25 µM]; in the test on OVCAR-4 ovarian, 83% [25 µM]; in the test on SK-OV-3 ovarian, 97.9% [25 µM]. The growth is 81.2% [25 µM] with IGROV1 ovarian; 39.4% [25 µM] in the test with OVCAR-3 ovarian; 74.9% [25 µM] in the test on NCI/ADR-RES ovarian; 53.5% [25 µM] in the test on T-47D breast; 82.1% [25 µM] in the test on BT-549 breast; 78.7% [25 µM] in the test with MDA-MB-435 melanoma. In addition, the growth in the test with SW-620 colon was 53.1% [25 µM]; with MCF7 breast it was 68% [25 µM]; in the test with HCT-116 colon it was 38.1% [25 µM]; in the test with HCC-2998 colon, 89.9% [25 µM]; in the test with KM12 colon it was 52.1% [25 µM].
